Measured values taken from the supplement of paper PMC11732987, “Enantioselective OTUD7B fragment discovery through chemoproteomics screening and high-throughput optimisation” (Communications Chemistry, 2025).

What was measured:
Assay in all cases: log2 ratio of Biotin-Ahx-Ub-VS probe labelling (fragment/DMSO); higher = less target engagement (more negative = stronger competition), active = hit call of the paper (q ≤ 0.05, log2 ratio ≤ -1)
Conditions in all cases: compound concentration: 200 uM; treatment time: 3 h
USP19 = target: T1, USP19 (UniProt O94966)
T1 sequence (whole entry): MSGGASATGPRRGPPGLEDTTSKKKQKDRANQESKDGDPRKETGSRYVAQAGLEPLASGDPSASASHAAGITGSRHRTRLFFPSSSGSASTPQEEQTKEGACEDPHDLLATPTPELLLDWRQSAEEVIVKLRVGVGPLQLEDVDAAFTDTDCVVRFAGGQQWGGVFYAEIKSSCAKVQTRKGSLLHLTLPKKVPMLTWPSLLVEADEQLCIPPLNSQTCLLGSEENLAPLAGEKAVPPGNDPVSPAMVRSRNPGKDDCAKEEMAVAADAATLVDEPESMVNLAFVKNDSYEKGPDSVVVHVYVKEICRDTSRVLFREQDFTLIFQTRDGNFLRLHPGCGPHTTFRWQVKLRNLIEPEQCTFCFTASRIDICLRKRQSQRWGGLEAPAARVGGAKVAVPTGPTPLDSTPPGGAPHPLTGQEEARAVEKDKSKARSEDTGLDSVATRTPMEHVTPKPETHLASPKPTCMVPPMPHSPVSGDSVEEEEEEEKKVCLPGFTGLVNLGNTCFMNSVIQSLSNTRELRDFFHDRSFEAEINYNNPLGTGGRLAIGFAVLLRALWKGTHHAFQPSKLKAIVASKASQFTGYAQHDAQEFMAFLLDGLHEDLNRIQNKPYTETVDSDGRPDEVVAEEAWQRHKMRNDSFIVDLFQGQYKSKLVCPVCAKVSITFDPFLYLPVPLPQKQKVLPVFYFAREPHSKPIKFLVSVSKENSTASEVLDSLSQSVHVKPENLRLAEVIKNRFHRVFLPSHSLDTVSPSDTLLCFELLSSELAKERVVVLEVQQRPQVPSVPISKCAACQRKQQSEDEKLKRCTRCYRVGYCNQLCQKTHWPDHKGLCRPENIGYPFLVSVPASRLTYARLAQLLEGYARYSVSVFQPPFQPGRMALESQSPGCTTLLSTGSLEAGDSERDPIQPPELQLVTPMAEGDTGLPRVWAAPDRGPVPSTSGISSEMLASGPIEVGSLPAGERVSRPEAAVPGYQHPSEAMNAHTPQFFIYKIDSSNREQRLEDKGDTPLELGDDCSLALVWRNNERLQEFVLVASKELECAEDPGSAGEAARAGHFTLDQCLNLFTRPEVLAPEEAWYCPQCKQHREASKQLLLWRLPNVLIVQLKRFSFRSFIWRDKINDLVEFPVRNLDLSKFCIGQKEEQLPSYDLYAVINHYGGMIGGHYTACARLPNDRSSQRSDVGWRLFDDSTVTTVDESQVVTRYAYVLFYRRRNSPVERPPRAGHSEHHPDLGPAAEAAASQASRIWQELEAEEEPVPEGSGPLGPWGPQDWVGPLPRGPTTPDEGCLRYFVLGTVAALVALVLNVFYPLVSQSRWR
Procedure, shortened: (§1)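 HEK293T lysate, 495 µg per sample in Tris/CHAPS/IGEPAL buffer with protease inhibitors, was treated in triplicate with fragment at 200 µM or vehicle for 3 h and then with Biotin-Ahx-Ub-VS at 0.5 µM final for 1 h. Labelled DUBs were NeutrAvidin-enriched, digested with LysC and trypsin, and run by diaPASEF LC-MS/MS. Spectronaut label-free quantities were global-median-normalised, and values are average log2 fragment/vehicle ratios by unpaired t-test on proteins with ≥2 unique peptides.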

USP22 = target: T2, USP22 (UniProt Q9UPT9)
T2 sequence (whole entry): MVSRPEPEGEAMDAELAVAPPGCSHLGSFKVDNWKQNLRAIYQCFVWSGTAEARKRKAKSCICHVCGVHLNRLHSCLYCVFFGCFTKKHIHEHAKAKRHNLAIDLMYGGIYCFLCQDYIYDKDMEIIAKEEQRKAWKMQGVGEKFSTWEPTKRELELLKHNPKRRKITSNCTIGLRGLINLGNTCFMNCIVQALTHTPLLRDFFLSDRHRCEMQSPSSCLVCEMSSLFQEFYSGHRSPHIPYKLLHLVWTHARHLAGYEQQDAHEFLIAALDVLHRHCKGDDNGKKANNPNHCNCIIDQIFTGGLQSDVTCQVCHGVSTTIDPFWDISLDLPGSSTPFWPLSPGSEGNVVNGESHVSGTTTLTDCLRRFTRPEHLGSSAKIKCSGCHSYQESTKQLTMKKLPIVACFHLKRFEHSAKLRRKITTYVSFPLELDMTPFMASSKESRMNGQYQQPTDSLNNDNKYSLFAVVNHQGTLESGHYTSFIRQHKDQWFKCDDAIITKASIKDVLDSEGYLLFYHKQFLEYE
Procedure, shortened: as §1

USP24 = USP24 (UniProt Q9UPU5)
Procedure, shortened: as §1

USP25 = target: T3, USP25 (UniProt Q9UHP3)
T3 sequence (whole entry): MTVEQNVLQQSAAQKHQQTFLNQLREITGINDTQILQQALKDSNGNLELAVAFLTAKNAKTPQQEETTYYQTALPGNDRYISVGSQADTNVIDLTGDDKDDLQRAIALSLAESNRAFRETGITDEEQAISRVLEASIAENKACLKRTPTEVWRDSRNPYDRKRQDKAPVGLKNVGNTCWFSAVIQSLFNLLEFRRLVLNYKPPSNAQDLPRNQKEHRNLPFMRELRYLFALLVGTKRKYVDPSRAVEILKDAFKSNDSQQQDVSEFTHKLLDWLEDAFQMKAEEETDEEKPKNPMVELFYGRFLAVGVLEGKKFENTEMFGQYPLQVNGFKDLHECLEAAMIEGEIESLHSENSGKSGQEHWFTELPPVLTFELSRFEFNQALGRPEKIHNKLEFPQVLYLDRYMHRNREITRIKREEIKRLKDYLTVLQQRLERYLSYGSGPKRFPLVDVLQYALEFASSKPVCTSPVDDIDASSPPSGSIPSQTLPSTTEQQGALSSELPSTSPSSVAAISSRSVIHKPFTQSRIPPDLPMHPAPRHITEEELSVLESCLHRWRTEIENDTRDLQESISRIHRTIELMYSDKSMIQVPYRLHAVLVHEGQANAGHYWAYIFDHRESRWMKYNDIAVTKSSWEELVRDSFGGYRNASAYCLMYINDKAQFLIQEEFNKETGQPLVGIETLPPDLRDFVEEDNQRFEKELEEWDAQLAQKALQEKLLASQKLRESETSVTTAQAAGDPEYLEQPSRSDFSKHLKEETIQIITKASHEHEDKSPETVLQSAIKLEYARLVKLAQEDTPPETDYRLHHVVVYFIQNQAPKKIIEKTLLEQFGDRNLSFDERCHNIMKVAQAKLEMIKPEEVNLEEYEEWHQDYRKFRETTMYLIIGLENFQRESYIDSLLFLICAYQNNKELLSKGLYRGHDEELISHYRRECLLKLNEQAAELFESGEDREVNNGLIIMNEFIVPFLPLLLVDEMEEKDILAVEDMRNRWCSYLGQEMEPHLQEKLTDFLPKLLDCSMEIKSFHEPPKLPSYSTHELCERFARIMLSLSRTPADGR
Procedure, shortened: as §1

USP28 = target: T4, USP28 (UniProt Q96RU2)
T4 sequence (whole entry): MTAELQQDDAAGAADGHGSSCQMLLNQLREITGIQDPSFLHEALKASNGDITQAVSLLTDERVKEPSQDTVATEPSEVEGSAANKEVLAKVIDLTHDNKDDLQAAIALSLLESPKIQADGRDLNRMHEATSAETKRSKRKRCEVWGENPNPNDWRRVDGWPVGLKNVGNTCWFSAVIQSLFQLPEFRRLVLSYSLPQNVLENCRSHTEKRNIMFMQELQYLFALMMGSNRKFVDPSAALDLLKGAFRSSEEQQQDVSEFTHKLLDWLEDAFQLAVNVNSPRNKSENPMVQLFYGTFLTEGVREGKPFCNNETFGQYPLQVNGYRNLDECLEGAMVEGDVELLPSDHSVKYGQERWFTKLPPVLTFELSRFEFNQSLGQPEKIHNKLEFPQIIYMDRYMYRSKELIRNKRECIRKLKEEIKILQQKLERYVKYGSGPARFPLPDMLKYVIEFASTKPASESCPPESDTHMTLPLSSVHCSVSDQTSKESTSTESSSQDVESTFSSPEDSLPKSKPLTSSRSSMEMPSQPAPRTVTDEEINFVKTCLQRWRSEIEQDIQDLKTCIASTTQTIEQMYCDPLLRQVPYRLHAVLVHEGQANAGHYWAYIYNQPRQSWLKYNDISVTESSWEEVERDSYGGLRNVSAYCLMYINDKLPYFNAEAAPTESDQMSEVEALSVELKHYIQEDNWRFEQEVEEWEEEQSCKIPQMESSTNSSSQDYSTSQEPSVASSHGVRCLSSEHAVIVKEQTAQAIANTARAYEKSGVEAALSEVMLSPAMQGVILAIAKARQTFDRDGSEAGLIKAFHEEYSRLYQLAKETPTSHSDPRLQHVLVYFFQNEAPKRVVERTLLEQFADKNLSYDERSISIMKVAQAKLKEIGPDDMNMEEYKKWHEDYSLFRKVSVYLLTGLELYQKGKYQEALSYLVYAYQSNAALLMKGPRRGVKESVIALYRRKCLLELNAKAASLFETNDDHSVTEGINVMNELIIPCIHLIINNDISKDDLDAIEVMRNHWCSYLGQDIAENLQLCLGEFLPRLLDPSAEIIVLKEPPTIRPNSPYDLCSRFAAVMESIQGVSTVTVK
Procedure, shortened: as §1

Measured: log2 ratio of Biotin-Ahx-Ub-VS probe labelling

Chain of USP24 (Q9UPU5 whole entry): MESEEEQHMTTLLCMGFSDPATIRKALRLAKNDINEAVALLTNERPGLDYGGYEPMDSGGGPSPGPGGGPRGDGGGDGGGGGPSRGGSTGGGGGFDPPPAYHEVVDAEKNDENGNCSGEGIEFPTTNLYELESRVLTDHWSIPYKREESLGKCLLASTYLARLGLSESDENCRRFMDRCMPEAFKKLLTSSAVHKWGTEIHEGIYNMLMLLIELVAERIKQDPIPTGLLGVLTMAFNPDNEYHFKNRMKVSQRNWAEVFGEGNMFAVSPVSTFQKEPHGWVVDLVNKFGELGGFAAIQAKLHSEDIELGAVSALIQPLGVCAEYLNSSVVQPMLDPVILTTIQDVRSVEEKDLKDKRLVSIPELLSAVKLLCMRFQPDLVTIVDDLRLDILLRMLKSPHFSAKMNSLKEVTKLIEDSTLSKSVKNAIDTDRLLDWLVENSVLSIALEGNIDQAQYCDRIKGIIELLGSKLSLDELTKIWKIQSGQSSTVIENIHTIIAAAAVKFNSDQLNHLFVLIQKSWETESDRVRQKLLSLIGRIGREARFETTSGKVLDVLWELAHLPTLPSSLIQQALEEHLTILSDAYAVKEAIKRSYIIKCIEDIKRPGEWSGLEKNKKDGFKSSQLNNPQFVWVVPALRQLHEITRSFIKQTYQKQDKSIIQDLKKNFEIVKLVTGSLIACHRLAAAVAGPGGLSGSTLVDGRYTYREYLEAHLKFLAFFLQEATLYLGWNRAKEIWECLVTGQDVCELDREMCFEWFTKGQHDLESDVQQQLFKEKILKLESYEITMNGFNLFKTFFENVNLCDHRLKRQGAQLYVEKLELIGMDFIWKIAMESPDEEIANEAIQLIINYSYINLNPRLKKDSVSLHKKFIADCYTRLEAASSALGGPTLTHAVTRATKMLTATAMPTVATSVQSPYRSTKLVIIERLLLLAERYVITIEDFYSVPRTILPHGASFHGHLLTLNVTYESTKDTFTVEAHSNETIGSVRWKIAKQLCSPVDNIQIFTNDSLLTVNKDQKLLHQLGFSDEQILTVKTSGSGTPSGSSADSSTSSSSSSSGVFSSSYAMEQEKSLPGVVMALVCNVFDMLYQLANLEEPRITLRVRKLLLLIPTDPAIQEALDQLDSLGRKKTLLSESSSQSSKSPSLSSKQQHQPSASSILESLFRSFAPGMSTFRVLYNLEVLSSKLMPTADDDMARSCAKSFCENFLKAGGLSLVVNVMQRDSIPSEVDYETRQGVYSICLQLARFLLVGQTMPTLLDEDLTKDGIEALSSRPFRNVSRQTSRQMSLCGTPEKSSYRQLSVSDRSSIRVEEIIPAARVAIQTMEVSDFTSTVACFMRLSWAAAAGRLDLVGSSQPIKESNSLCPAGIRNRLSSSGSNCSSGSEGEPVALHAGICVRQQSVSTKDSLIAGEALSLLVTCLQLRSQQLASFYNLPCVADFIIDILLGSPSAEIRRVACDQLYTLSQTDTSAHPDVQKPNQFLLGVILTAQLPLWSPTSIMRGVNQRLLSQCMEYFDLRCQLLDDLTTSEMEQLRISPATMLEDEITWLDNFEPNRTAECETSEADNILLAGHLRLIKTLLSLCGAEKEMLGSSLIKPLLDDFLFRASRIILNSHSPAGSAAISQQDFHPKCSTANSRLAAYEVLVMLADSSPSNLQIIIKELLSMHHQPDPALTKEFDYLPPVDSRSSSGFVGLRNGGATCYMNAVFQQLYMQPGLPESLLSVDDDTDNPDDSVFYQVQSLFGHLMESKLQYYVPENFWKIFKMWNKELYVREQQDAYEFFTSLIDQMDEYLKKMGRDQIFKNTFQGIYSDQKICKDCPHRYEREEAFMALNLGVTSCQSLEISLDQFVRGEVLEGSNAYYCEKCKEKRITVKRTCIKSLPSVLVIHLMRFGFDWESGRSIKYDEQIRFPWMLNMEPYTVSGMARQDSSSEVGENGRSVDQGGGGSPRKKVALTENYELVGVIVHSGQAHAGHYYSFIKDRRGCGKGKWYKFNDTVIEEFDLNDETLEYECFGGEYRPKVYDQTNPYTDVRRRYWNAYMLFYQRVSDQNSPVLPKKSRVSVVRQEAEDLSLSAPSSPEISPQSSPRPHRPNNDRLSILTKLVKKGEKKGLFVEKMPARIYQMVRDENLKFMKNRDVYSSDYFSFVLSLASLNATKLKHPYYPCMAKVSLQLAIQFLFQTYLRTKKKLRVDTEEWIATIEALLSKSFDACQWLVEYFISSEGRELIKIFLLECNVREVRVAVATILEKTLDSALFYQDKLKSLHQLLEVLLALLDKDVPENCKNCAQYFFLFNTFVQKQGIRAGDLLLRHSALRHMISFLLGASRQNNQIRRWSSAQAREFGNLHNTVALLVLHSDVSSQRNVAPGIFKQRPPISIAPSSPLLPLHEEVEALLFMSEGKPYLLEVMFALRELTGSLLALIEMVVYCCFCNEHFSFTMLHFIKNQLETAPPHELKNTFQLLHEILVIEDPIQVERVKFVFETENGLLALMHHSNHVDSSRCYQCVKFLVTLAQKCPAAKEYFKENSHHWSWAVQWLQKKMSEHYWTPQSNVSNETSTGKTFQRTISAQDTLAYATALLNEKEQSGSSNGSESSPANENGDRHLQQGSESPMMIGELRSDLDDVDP

Cl.O=C(CCl)NC1(c2ncccn2)CCC1
inactive: USP19 0.0868 | USP22 0.221 | USP24 0.06 | USP25 -0.18 | USP28 -0.0581
